Among all 330,000 compounds or so, about 7,700 (2.3%) were called active. About 26% were inconclusive and are not listed. Calls come from the whole dose curve; as a rule, active = well fitted inhibition curve with a large enough effect; inconclusive = small, poorly fitted or top-dose-only effect, or effect the other way; inactive = flat fitted curve, though single readings scatter. What follows is part of a selection rich in actives, with near analogues and random picks from the rest.
assay: qHTS screen for small molecules that inhibit ELG1-dependent DNA repair in human embryonic kidney (HEK293T) cells expressing luciferase-tagged ELG1; conditions: HEK293T ELG1-luciferase reporter, luminescence, 16 h, DNA damage induced by 5-fluorouridine; series mostly up to 46.1 µM; activity change, negative = inhibition: at the top concentration; note: nearly all actives have a fitted effect of over 55% in size
Summary of the method: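 In this reporter screen, reduction of luminescence relative to DMSO vehicle indicated activity. Compounds and 5-fluorouridine were added together to 2,000 cells per well, incubated for 16 hr at 37 °C, then developed with ONE-Glo.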
% is set by controls: 0 for no effect and ±100 for the full control effect; potency is the fitted concentration of half-maximal effect.

SMILES | activity change, negative = inhibition | Potency
CC1CCc2[nH]c3ccc(C(=O)N(C)CC(=O)Nc4cccc(F)c4)cc3c2C1 (stereo unspecified) | -15.3% (inactive) | –
O=c1cc(CN2CCN(S(=O)(=O)/C=C/c3ccccc3)CC2)c2ccc(O)cc2o1 | -1.27% (inactive) | –
O=C(NC(Cc1c[nH]c2ccccc12)C(=O)N/N=C/c1ccc(Br)cc1)c1cccs1 (stereo unspecified) | – | 23.1 µM (active)
O=C(Nc1ccc(F)cc1)N1CCCC(c2nc3c(nnn3Cc3ccccc3Cl)c(=O)[nH]2)C1 (stereo unspecified) | -26.2% (inactive) | –
CCNC(=S)N1CCN(c2ncccn2)CC1 | -1.72% (inactive) | –
COc1ccccc1N1CCN(S(=O)(=O)c2ccc3c(c2)NC(=O)CS3)CC1 | -2.54% (inactive) | –
COc1ccc(CCNC(=O)CSc2nnc(-c3cccc(F)c3)o2)cc1OC | -0.414% (inactive) | –
CC1CN(S(=O)(=O)c2ccc(C(=O)Nc3sccc3C(N)=O)cc2)CC(C)O1 (stereo unspecified) | – | 18.4 µM (active)
COc1ccccc1Oc1nc(-c2cccnc2)nc2ccccc12 | 6.54% (inactive) | –
O=C(Nc1ccc(-c2csc(Nc3cccc(C(F)(F)F)c3)n2)cc1)c1cccc(C(F)(F)F)c1 | – | 10.3 µM (active)
O=C(c1ccc(Cl)nc1)N1CCN(S(=O)(=O)c2ccc3c(c2)OCCO3)CC1 | -27.2% (inactive) | –
COC(=O)c1ccc(C(=O)NC2CC(C)(C)Cc3c2cnn3-c2ccc(F)cc2)nc1 (stereo unspecified) | 7.96% (inactive) | –
O=C(CSc1nnc(COc2ccc(Cl)cc2)n1Cc1ccco1)N1CCNC1=O | -1.34% (inactive) | –
CCCC(=O)Nc1cccc(NC(=S)NC(=O)C(C)Oc2ccc(Cl)cc2Cl)c1 (stereo unspecified) | – | 20.6 µM (active)
CC(C)(C)NS(=O)(=O)NC(=O)C1=C(N2CCCC2)COC1=O | 16.4% (inactive) | –
Cc1ccn2c(=O)c(NC(=O)c3cccc4ccccc34)c(C)nc2c1 | – | 5.17 µM (active)
CCCn1c(C(C)Nc2nc(-c3ccc(C)cc3)cs2)nc2cc(Cl)c(N3CCCCC3)cc21 (stereo unspecified) | 16.4% (inactive) | –
COc1ccc(NC(=O)c2sc(N)nc2-c2ccccc2)cc1 | -2.97% (inactive) | –
Cc1cc(C)cc(NC(=O)CCN2C(=O)c3ccccc3C2=O)c1 | -4.22% (inactive) | –
O=C(O)c1ccc(NC(=O)c2cn(-c3ccccc3)nc2-c2ccc(Cl)cc2)cc1 | 23.2% (inactive) | –
CCN(CC)c1ccc(/C=N/NC(=O)c2cnccn2)c(O)c1 | – | 1.46 µM (active)
CC(C)(C)c1ccc(Oc2ccc(N)cc2)cc1 | – | 7.31 µM (active)
COc1cc(C(=O)NCCOC(=O)c2cccc(N(C)C)c2)cc(OC)c1OC | – | 11.6 µM (active)
Cc1ccccc1CSCCNC(=O)c1ccc(Cl)c(S(=O)(=O)N2CCOCC2)c1 | – | 18.4 µM (active)

SMILES | activity change, negative = inhibition | Potency
CC1(C)CC(=O)C=C(c2ccc(Cl)c(C(F)(F)F)c2)C1 | 12.4% (inactive) | –
COc1cc(OC)cc(-c2c(-c3ccc(F)cc3)c3cc(-c4ccc5cc[nH]c5c4)ccc3n2C)c1 | 27.6% (inactive) | –
CCc1ccc(NC(=O)CSc2nnc(-c3cnccn3)n2Cc2ccco2)cc1 | -6.25% (inactive) | –
Cc1ccc(C)c(Cn2nnc3c(=O)[nH]c(C(=O)Nc4ccc(F)cc4)nc32)c1 | -19.3% (inactive) | –
CCC(CO)Oc1cc(NC(=O)c2cccc3ccccc23)c2ncn(C(C)C)c2c1 (stereo unspecified) | – | 14.6 µM (active)
CC(=O)c1c(C)[nH]c(C(=O)COC(=O)c2cccc(S(=O)(=O)N(C)c3ccccc3)c2)c1C | – | 18.4 µM (active)
COc1ccc(N(C(=O)c2snc(C(N)=O)c2N)C(C(=O)NC2CCCC2)c2ccc(C)o2)c(OC)c1 (stereo unspecified) | -8.34% (inactive) | –
CC(=O)N1CCOc2ccc(S(=O)(=O)N3CCN(c4cccc(C(F)(F)F)c4)CC3)cc21 | -16.8% (inactive) | –
CCCCOc1ccc(C(=O)NN2CCN(C)CC2)cc1 | 17.4% (inactive) | –
O=C1C(Cc2ccc(O)cc2)NC(=S)N1Cc1ccccc1 (stereo unspecified) | 2.47% (inactive) | –
CC1CCCCC1NC(=O)Cn1cnc2c1c(=O)n(C)c(=O)n2C (stereo unspecified) | 9.25% (inactive) | –
CSCc1nnc(NC(=O)c2ccc(S(=O)(=O)N3CCCCC3C)cc2)o1 (stereo unspecified) | – | 20.6 µM (active)
Cc1cc(C)cc(OCC(=O)Nc2ccc(N3CCOCC3)cc2N2CCOCC2)c1 | – | 16.4 µM (active)
Cc1c(C(=O)NCCN(C)C)oc2ccc(S(=O)(=O)N3CCCC3)cc12 | 13.6% (inactive) | –
NC(=O)COC(=O)/C=C/c1ccc2ccccc2n1 | -4.5% (inactive) | –
COc1ccccc1N1CC(C(=O)Nc2nnc(SCC(=O)NCC3CCCO3)s2)CC1=O (stereo unspecified) | -13.9% (inactive) | –
COc1cc(/C=N\NC(=O)CNC(=O)c2cccc([N+](=O)[O-])c2)ccc1O | -5.46% (inactive) | –
CC(=O)c1ccc(S(=O)(=O)N2CCN(C(=O)/C=C/c3ccc4ccccc4n3)CC2)cc1 | – | 20.6 µM (active)
CN(C)CCCNC(=O)c1ccc2[nH]c3ccccc3c2c1 | -10.4% (inactive) | –
COc1ccc(C(=O)Nc2ccccc2C(=O)NCc2ccco2)cc1 | -5.84% (inactive) | –
CCc1ccc(OCC(=O)N(Cc2ccccc2)C2CCS(=O)(=O)C2)cc1 (stereo unspecified) | -4% (inactive) | –
COc1ccc(S(=O)(=O)N2CCCCC2)cc1NC(=O)C1CC(=O)N(c2ccc3c(c2)OCCO3)C1 (stereo unspecified) | -20.1% (inactive) | –
CCOC(=O)C1=C(C)Nc2nc3ccccc3n2C1c1cccs1 (stereo unspecified) | -0.153% (inactive) | –
CSc1ncc(C(=O)Nc2ccc(C)cc2C)c(C)n1 | 6.34% (inactive) | –

SMILES | activity change, negative = inhibition | Potency
O=C(CCNC(=O)c1ccccc1Cl)NN=Cc1ccco1 | 2.44% (inactive) | –
CC(C)C(NC(=O)c1c(F)cccc1F)C(=O)NCc1ccncc1 (stereo unspecified) | -10.4% (inactive) | –
Cc1onc(-c2c(F)cccc2Cl)c1C(=O)OCC(=O)N1C(C)CCCC1C (stereo unspecified) | -14.7% (inactive) | –
CC(=O)N1c2ccc(S(=O)(=O)N3CCC(C(=O)NC4CCCC(C)C4C)CC3)cc2CC1C (stereo unspecified) | 0% (inactive) | –
Cc1c(Cl)c([N+](=O)[O-])nn1CCCC(=O)Nc1cc(Cl)ccc1Cl | 1.54% (inactive) | –
O=S(=O)(NC1CCCCC1N1CCN(c2ccccc2F)CC1)c1ccccc1 (stereo unspecified) | -4.79% (inactive) | –
Cc1cccc(C)c1Nc1nnc(SCC(=O)NCCCN2CCCC2=O)s1 | – | inactive
CCC(C)Sc1nc2c(c(=O)[nH]c(=O)n2C)n1CC(O)COc1cccc2ccccc12 (stereo unspecified) | – | 8.2 µM (active)
COc1ccccc1C(=O)OCC(=O)Nc1cccc(S(=O)(=O)NC2=NCCCCC2)c1 | -2.4% (inactive) | –
CC(C)N(C(=O)CN1CCN(S(=O)(=O)c2ccc(Br)s2)CC1)C(C)C | -6.18% (inactive) | –
COc1ccccc1-n1cnc2cc(C(=O)NCC3CCCO3)ccc21 (stereo unspecified) | 11.5% (inactive) | –
O=Cc1c(Nc2ccccc2Cl)nc2ccccn2c1=O | 16% (inactive) | –
CC(C)Oc1ccc(S(=O)(=O)N2CCOCC2)cc1NC(=O)C1CSC2(C)CCC(=O)N12 (stereo unspecified) | -16.4% (inactive) | –
COc1cc(OC)cc(C(=O)NC2CCN(C(=O)N3c4ccccc4Sc4ccccc43)CC2)c1 | – | 13 µM (active)
O=C(CCc1nc2sc3c(c2c(=O)[nH]1)CCCC3)NCC(=O)Nc1ccccc1Br | 0.543% (inactive) | –
CNC(=O)c1ccc(NC(=O)c2cccc(C(F)(F)F)c2)cc1 | 10.3% (inactive) | –
O=c1oc2ccc(C#CC3(O)CCCCC3)cc2cc1-n1cc(-c2ccsc2)nn1 | 19.7% (inactive) | –
Cn1c(=O)c2c(nc(NCCNC(=O)c3ccco3)n2Cc2ccccc2F)n(C)c1=O | -4.05% (inactive) | –
CN(C)S(=O)(=O)c1cccc(NC(=O)Cc2ccsc2)c1 | -4.35% (inactive) | –
O=C(c1cc(=O)c2ccccc2o1)N1CCN(c2ccccc2)CC1 | -2.94% (inactive) | –
COc1ccc(-c2nc(N)ncc2-c2ccc(Cl)cc2)c(O)c1 | -24.7% (inactive) | –
CC(CNC(=O)Cn1cnc2c(OCc3ccccc3)ncnc21)c1ccccc1 (stereo unspecified) | -6.48% (inactive) | –
C/C=C/C(=O)Nc1ccc(N2CCN(c3ccc(C(F)(F)F)cn3)CC2)nc1 | -9.39% (inactive) | –
Cc1ccccc1NC(=O)NCC1CCN(Cc2cccc(Cl)c2)CC1 | 16.6% (inactive) | –

SMILES | activity change, negative = inhibition | Potency
C[C@H]1COC(=O)[C@H](CC(=O)OC(C)(C)C)C/C=C\C[C@@H](CC(=O)N[C@H](CO)Cc2ccccc2)C(=O)N1 | -6.43% (inactive) | –
CN(CC1CCCO1)S(=O)(=O)c1ccc(C(=O)Nc2ccc([N+](=O)[O-])cc2)cc1 (stereo unspecified) | – | 1.83 µM (active)
CN(CC(=O)Nc1ccc(OC(F)F)cc1)S(=O)(=O)/C=C/c1ccccc1 | -12.2% (inactive) | –
COCCN(CCOC)C(=S)Nc1ccccc1Cl | 6.84% (inactive) | –
CCOC(=O)N1CCN(CC(=O)Nc2ccc(F)cc2)CC1 | 15.5% (inactive) | –
COc1ccc(C(=O)COC(=O)CN2C(=O)C3CC=CCC3C2=O)c(OC)c1 (stereo unspecified) | 0% (inactive) | –
CC(Oc1ccc(F)cc1)C(=O)N1CCN(c2ncccn2)CC1 (stereo unspecified) | -3.2% (inactive) | –
Oc1ccc(N=Cc2c(O)ccc3ccccc23)cc1 | -21.1% (inactive) | –
CC[C@]1(C(=O)OC)[C@H]2C(=O)N(C)C(=O)[C@H]2[C@H]2CN(C)C(=NCc3ccccc3)N21 | 0.774% (inactive) | –
Cc1ccc(S(=O)(=O)Nc2ccc(F)c(S(=O)(=O)N3CCOCC3)c2)cc1 | -19.8% (inactive) | –
COc1ccc(CC(=O)N[C@@H]2c3cc(OC)c(OC)cc3C[C@H]2OCc2ccccc2)cc1 | -4.29% (inactive) | –
CCCSc1nc2sc3c(c2c(=O)n1-c1ccc(OC)cc1)CCN(C)C3 | -16% (inactive) | –
CCn1cc(C(=O)NCC2COc3ccccc3O2)c2cc(OC)c(OC)cc2c1=O (stereo unspecified) | – | 14.6 µM (active)
CC1=Nn2c(nnc2-c2ccccc2)SC1 | 8.64% (inactive) | –
COCCn1cnc2c1c(=O)n(Cc1ccc(Br)cc1)c(=O)n2Cc1ccccc1 | -9.32% (inactive) | –
CCCCN(C(=O)C1CCC1)c1c(N)n(Cc2ccccc2)c(=O)[nH]c1=O | 9.17% (inactive) | –
O=C(CSc1ccccn1)N1CCN(S(=O)(=O)c2ccc(Cl)cc2)CC1 | 2.63% (inactive) | –
Cc1c(O)c(C)c2c(c1O)C(=O)C[C@@H](c1ccccc1)O2 | 20.9% (inactive) | –
Cc1ccc(C(=O)NNC(=O)CSc2nnc3ccccn23)cc1 | 15% (inactive) | –
Cc1ccc(NC(=O)CN(C)C(=O)c2ccc(Cl)c(S(=O)(=O)NCc3ccco3)c2)cc1 | -3.5% (inactive) | –
COCCN(CCOC)S(=O)(=O)NC[C@H]1O[C@@H](n2cnc3c(N)ncnc32)[C@H](O)[C@@H]1O | -3.78% (inactive) | –
CC(C)(C)c1ccc(C(=O)NCCC(=O)NCc2ccco2)cc1 | – | 5.8 µM (active)
CCC(=O)Nc1ccc(C(=O)N2CCN(C(=O)c3ccco3)CC2)cc1 | -22.8% (inactive) | –
CCCN(CC(=O)Nc1ccccc1C)C(=O)c1cc(=O)[nH]c2ccccc12 | 23.1% (inactive) | –
